The full list was thinned out, with hits kept by preference.
Tgondii IFNg: T. gondii growth inhibition under IFN-gamma. Toxoplasma gondii growth in IFN-gamma-treated host cells; active compounds read low. AID 1259416. actives 3.8% (n = 69,000). activity change, negative = inhibition, % (concentration not given with the values); in the data active = activity change below about -70%, passing the limit was not always enough;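 also: host cells are HeLa cells infected with Toxoplasma gondii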
Active calls of the source: *; ! = repeats disagree.

SMILES	Tgondii IFNg
CCC(=O)N1CCC2(CC1)C(=O)Nc1ccc(C(=O)NC3CC3)cc12	3
CC(=O)N1CCc2cc(NC(=O)c3cc4cc(C)ccc4o3)ccc21	37
Cc1cccc(-c2nc(C)c(CCNC(=O)C(=O)Nc3ccc(F)cc3)s2)c1	-15
CCc1cnc(C)nc1N1CCN(Cc2ccc3c(c2)OCO3)C(=O)C1	-85*
Cc1cc(F)ccc1NC(=O)Cn1c(=O)ccc2cc(S(=O)(=O)N3CCCC3)ccc21	11
Clc1ccc(NCn2nnc3ccccc32)cc1	90
C[C@H](CCC(=O)O)[C@H]1CC[C@H]2[C@@H]3[C@@H](O)C[C@@H]4C[C@H](O)CC[C@]4(C)[C@H]3CC[C@]12C	11
Cn1nc(CC2CCN(C(=O)C3CC3(F)F)CC2)n(-c2ccccc2)c1=O (configuration not stated)	-1
CO[C@@H](CN(C)S(=O)(=O)c1ccc(F)cc1)[C@H](C)CN(Cc1ccccc1Cl)[C@H](C)CO	-24
CCN(CC)c1ccc2c(C)c(CC(C)=O)c(=O)oc2c1	-98*
CCc1ccc(Nc2nc(C(=O)NCCc3cccs3)nc3ccccc23)cc1	-39
O=C(NCCc1csc(-c2cccc(F)c2)n1)C(=O)Nc1ccc2c(c1)OCO2	-13
O=C(O)c1ccc(CNC(=O)c2c(O)c3ccccc3[nH]c2=O)cc1	263
c1ccc2c(c1)NC(c1ccc3ccccc3n1)n1cccc1-2 (configuration not stated)	237
CCN(Cc1cnn(C)c1)C(=O)c1cccc(NCc2ccc(C)cc2)c1	42
CO[C@H]1CN(C)C(=O)c2cc(NC(=O)c3cnccn3)ccc2OC[C@H](C)NC[C@@H]1C	173
c1cc(-c2cnccn2)c2cccnc2c1	-49
Cc1ccccc1NC(=O)C(=O)N1CCCC(OCc2cccnc2)C1 (configuration not stated)	51
Cc1occc1C(=O)NC1CCC2(CCC(=O)N2CC2CC2)CC1 (configuration not stated)	56
Cc1nc(C(C)N(C)C(=O)CCN2CCCCCC2=O)c(C)s1 (configuration not stated)	6
c1ccc2oc(N3CCN(Cc4ccc(C5CCCO5)s4)CC3)nc2c1 (configuration not stated)	-4
Clc1cccc2c1CCN(c1ncnc3c1CCNC3)C2	-26
Cc1ccc(CNC(=O)Cn2ncc3c(N4CCC(C)CC4)ncnc32)cc1	-94*
O=C(O)c1cc([N+](=O)[O-])ccc1NCCCc1ccccc1	30
CN(Cc1ccc2ccccc2n1)C(=O)c1cc(COc2ccccc2)[nH]n1	-20
SMILES	Tgondii IFNg
CCCc1sc(Nc2ccc(C(=O)OC)cc2)nc1-c1ccccc1	91
CO[C@@H]1[C@H](N(C)C(=O)c2ccccc2)C[C@H]2O[C@]1(C)n1c3ccccc3c3c4c(c5c6ccccc6n2c5c31)C(=O)NC4	-84*
Cc1ccc(C)c(NC(=O)c2ccc(-c3nc(CN4CCN(c5ccccc5)CC4)c(C)o3)cc2)c1	-40
CC(=O)C1CNc2ccc(Cl)cc2C1(O)c1ccccc1 (configuration not stated)	-19
COc1ccc(C(C)NC(=O)c2csc(C(C)C)c2)cc1OC (configuration not stated)	3
Cc1ccc(Nc2nc(C(=O)Nc3ccccc3Cl)nc3ccccc23)cc1	-58
COC(=O)[C@@H]1C[C@H](NC(=O)c2cnc3cccc(C)n3c2=O)CN1C	6
CCOc1ccccc1CNc1nc(-c2nnc(-c3cccc(C)c3)o2)nc2ccccc12	-47
CN1C2CCC1CC(OC(=O)c1c[nH]c3ccccc13)C2 (configuration not stated)	12
CC(c1cccs1)N(C)Cc1cnn2cccnc12 (configuration not stated)	-7
CC(c1ccccn1)N(C)Cc1nc2ccccc2n1C(C)C (configuration not stated)	-20
COc1ccc(C#Cc2cccc(-c3nc(C(=O)NCCCN4CCOCC4)cc4c3[C@@H](CCO)N(S(=O)C(C)(C)C)C4)c2)cc1OC (some centres not stated)	23
Cc1ncc(C(C)C)c(N2CCN(Cc3c(C)nn(C)c3Cl)CC2)n1	-4
CC(=O)NCCc1sc(-c2ccc(F)cc2)nc1C	184
COc1ccc(OCC(=O)N2CCC3(CC2)Nc2cc(C)ccc2-n2cccc23)cc1	31
FC(F)(F)c1ccc(-c2nnc(COc3ccccc3Cl)o2)cc1	21
CC(C)CN1CC[C@H]2[C@@H]1CCN2S(=O)(=O)c1cccs1	-4
CC(C)CNC(=O)[C@H]1C[C@@H]2CN(C(=O)NCCc3ccccc3)C[C@H]1O2	-2
COc1ccc2[nH]c(-c3nc(CCN(C)C(=O)c4ccncc4)no3)cc2c1	102
COc1ccc(-c2csc(NC(=O)c3ccccc3C)n2)cc1	-7
COc1ccc(-c2nc(NCC3CCN(Cc4ccccc4F)CC3)c3ccccc3n2)cc1	-50
CC1CCN(S(=O)(=O)c2ccc3c(c2)CCC(=O)N3CC(=O)Nc2ccccn2)CC1	10
CC(C)C[C@H](NC(=O)[C@H](CCc1ccccc1)NC(=O)CN1CCOCC1)C(=O)N[C@@H](Cc1ccccc1)C(=O)N[C@@H](CC(C)C)C(=O)[C@@]1(C)CO1	-63
C=CCO[C@H]1CN(S(=O)(=O)c2cccs2)[C@H]2COC[C@@H]12	2
CO[C@@H]1CN(C)C(=O)c2cc(NS(=O)(=O)c3cn(C)cn3)ccc2OC[C@H](C)NC[C@H]1C	-66
SMILES	Tgondii IFNg
Cc1nnsc1C(=O)OCCN(C)c1ccc(C#N)cn1	-4
CC1CCN(S(=O)(=O)c2ccc3c(ccc(=O)n3CC(=O)NC3CCCC3)c2)CC1	-54
COc1ccc(CCC(=O)N2CCC3(CC2)Nc2ccccc2-n2cccc23)cc1	-115*
CC(=O)OCC(=O)[C@H]1CC[C@H]2[C@@H]3CCC4=CC(=O)CC[C@]4(C)[C@H]3CC[C@]12C	-82*!
CO[C@@H](CN(C)S(=O)(=O)c1ccc(C)cc1)[C@H](C)CN(C(=O)Nc1ccccc1F)[C@@H](C)CO	24
Cc1nc(CCNC(=O)Cc2c(C)[nH]c3c(F)cccc23)nc2c1CCC2	1
CN(C)S(=O)(=O)c1ccc2c(c1)cc(C(=O)NC1CCCCCC1)n2Cc1ccncc1	51
COc1ccccc1NC(=O)N1CCCC1C(=O)NCc1ccc(C)cc1 (configuration not stated)	4
C=CCn1cnc(-c2ccccc2)c1-c1ccc2onc(C)c2c1	-1
COc1ccc(-c2nc(CNS(=O)(=O)c3ccc(C(C)C)cc3)c(C)o2)cc1	-75*
CC(Cc1cccs1)Nc1ccnc(C(=O)NCc2cccnc2)c1 (configuration not stated)	-8
C[C@H]1CN([C@@H](C)CO)C(=O)CCCn2nncc2CO[C@H]1CN(C)Cc1cccc(C(F)(F)F)c1	-106*
COC(=O)C1=C(C)NC(C)=C(C(=O)O[C@H]2CCN(Cc3ccccc3)C2)[C@H]1c1cccc([N+](=O)[O-])c1	-2
CC(C)CC(=O)Nc1ccc(S(=O)(=O)N2CCC3(CC2)Nc2cc(F)ccc2-n2cccc23)cc1	-77*
CN1CC[C@@]2(C(=O)Nc3ccccc3)CCN(S(=O)(=O)c3ccccc3)CC[C@H]12	44
Cc1csc(C(C)n2ccnc2-c2cccc(CN3CCOCC3)c2)n1 (configuration not stated)	-2
CCCc1cc(C(=O)Nc2cnn(Cc3ccc(F)cc3)c2)n[nH]1	-90*
S=C(NCc1ccccc1)NCc1cccc(CNC(=S)NCc2ccccc2)c1	-2
CC(CCc1ccc(O)cc1)NCCCOC(C)C (configuration not stated)	-21
Cc1nc(C)n(CC2CN(C(=O)C3CCOC3)Cc3nccn3C2)n1 (configuration not stated)	0
CCc1nc(SCC(=O)N2c3ccccc3Sc3ccccc32)c2ccccc2n1	-82*
Nc1ncnc2c1ncn2C1CCCO1 (configuration not stated)	16
Cn1cnc(S(=O)(=O)N2CCCN(C(=O)OC(C)(C)C)CC2)c1	3
O=C(c1ccco1)N1CCC2(CC1)Nc1cccnc1NC2=NCc1ccccc1	-5
COc1cc(NC(=O)CN2CCC(n3ccnc3)C2)ccc1Cl (configuration not stated)	3
CSc1n[nH]c(NC(=O)CSc2nc(C)cc(C)n2)n1	-47
O=C(c1cscn1)N1CCC2(CN(CC3CCOCC3)C2)C1	-3
CCCn1c(=O)cc(N2CCN(C(=O)CC)CC2)c2cc(C)ccc21	-76*
